The campaign covered roughly 360,000 compounds. About 11,000 (3.1%) were called active. Inconclusive results (about 4%) are left out. This is one part of a sample in which actives are shown more often than they occur. Calls follow the shape of the dose curve; as a rule, active = well fitted inhibition curve with a large enough effect; inconclusive = small, poorly fitted or top-dose-only effect; inactive = no such curve, though single readings can be large or run the other way.
target: Schistosoma mansoni thioredoxin glutathione reductase (TGR) (UniProt Q962Y6); assay: qHTS Assay for the Inhibitors of Schistosoma Mansoni Peroxiredoxins; details: purified TGR, DTNB reduction, TNB absorbance 405 nm; series mostly up to 114 µM; activity change, negative = inhibition: at the top concentration; also: nearly all actives have a fitted effect of over 60% in size
Method in brief: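 First, TGR (20 nM dispensed) and NADPH were mixed with compound. Second, a 15 min room-temperature incubation followed. Third, further NADPH and then DTNB were added to start the reaction. Finally, TNB absorbance was monitored kinetically.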
% is scaled to controls: 0 for no effect and ±100 for the full control effect; potency is read from the fitted curve at half-maximal effect.

SMILES	activity change, negative = inhibition	Potency
Cc1cccc(C)c1NC(=O)CSc1nc2c([nH]1)c(=O)n(C)c(=O)n2C	0.969% (inactive)	
O=C1C=C(c2ccc(Cl)cc2)C(=O)N1Nc1ccccc1	-33.5% (inactive)	
Cc1noc2ncnc(NCc3ccccc3Cl)c12	-1.77% (inactive)	
Cn1cnnc1Sc1ccc(S(C)(=O)=O)cc1[N+](=O)[O-]		35.5 µM (active)
COc1ccc(CCNC(=O)c2ccc(CSCc3ccc(C)cc3)o2)cc1OC	-18.8% (inactive)	
COc1ccc(NC(=O)CCCc2nnc3n(CCC(C)C)c(=O)c4sccc4n23)c(OC)c1	4.6% (inactive)	
CCN(CC(=O)Nc1ccc(C)c(S(=O)(=O)N(C)C)c1)Cc1ccccc1	-15.6% (inactive)	
CCN1CCCC1CNC(=O)c1cc2c(=O)n(C)c3ccccc3c2n1C (stereo not drawn)		50.1 µM (active)
CC(=O)Nc1ccc(NC(=O)CN2CCCC(C)C2)c(Cl)c1 (stereo not drawn)	9.99% [at 11.4 µM] (inactive)	
CCN(CC(=O)Nc1cccc(S(N)(=O)=O)c1)Cc1nc2ccccc2c(=O)[nH]1	2.33% (inactive)	
N#C/C(=C\c1ccccc1F)c1nc2ccccc2c(=O)[nH]1	7.82% (inactive)	
CC1=C(C(=O)Nc2ccccc2Cl)C(c2cccs2)n2ncnc2N1 (stereo not drawn)	1.5% (inactive)	
O=C(CSc1oc(-c2ccco2)nc1S(=O)(=O)c1ccccc1)c1ccc(Cl)cc1	-0.688% (inactive)	
Cc1ccc(Cl)cc1NC(=O)NC1COc2ccccc2C1 (stereo not drawn)	2.72% (inactive)	
CCc1ccccc1NC(=O)c1ccc(F)c(S(=O)(=O)NC2CCCCCC2)c1	46.2% (inactive)	
Cc1cc(C)cc(NS(=O)(=O)c2cc3c(cc2C)NC(=O)CO3)c1	5.3% (inactive)	
COc1cccc(NC(=O)COC(=O)/C=C/c2ccco2)c1		31.6 µM (active)
Cc1ccc(-c2cc(C(F)(F)F)c(C#N)c(SCC(=O)Nc3ccccc3)n2)cc1	6.14% (inactive)	
O=C(O)c1ccc(COc2c(F)c(F)cc(F)c2F)o1		35.5 µM (active)
COc1cccc(CNC(=O)c2ccc3c(c2)N(Cc2ccc(C(F)(F)F)cc2)C(=O)c2ccccc2S3)c1OC	0.85% (inactive)	
CC1(C)CC(=O)C(N=Nc2ccc(S(=O)(=O)N3CCCCCC3)cc2)=C(O)C1	-12% (inactive)	
CCc1cccc(NC(=O)CN(C)S(=O)(=O)c2ccc3[nH]c4c(c3c2)CCCC4)c1	-3.12% (inactive)	
Cc1ccc(OCc2nnc(SC3CCc4ccccc4C3=O)n2C)cc1 (stereo not drawn)		17.8 µM (active)
Cc1ccc(NC(=O)CSc2nc3c(c(=O)[nH]2)CN(Cc2ccc4c(c2)OCO4)CC3)cc1C	0.576% (inactive)	
Cc1oc2cc(Br)c(O)c(Br)c2c1C(=O)c1ccccc1		15.8 µM (active)
COc1cc(CN(CC2CCCO2)C(=O)c2ccccc2F)cc(OC)c1OC (stereo not drawn)	-7.23% (inactive)	
Cc1ccc(N(Cc2cc3ccccc3[nH]c2=O)C(=O)c2cccs2)cc1	-7.78% (inactive)	
Cc1ccc(CCNC(=O)c2nnc(Cc3cccc(F)c3)o2)cc1	-8.78% (inactive)	

— PubChem BioAssay AID485364 (National Center for Advancing Translational Sciences (NCATS), 2010)
